From PubChem BioAssay
Only some compounds are listed: those with a hit (about 7.8% of all), similar ones and a draw of the others.
MARV entry inh: Marburg virus entry inhibition; Marburg virus pseudotyped entry inhibition, cell reporter; actives 1.8% (n = 300,000); Potency, µM (doses to about 37.8 µM), inactives show top-dose activity change, negative = inhibition, usual class: inhibitors; calls by dose curve; tested in HEK293 cells; further: potency means the concentration at half of the fitted maximal effect
LASV entry inh: Lassa virus entry inhibition; Lassa virus pseudotype entry inhibition, cell reporter; actives 1.2% (n = 300,000); Potency, µM (highest dose often 37.9 µM), without a hit: top-dose activity change, negative = inhibition, hits mostly inhibitors; calls by dose curve; tested in HEK293 cells; further: potency means the concentration at half of the fitted maximal effect; nearly all actives have a fitted effect of over 50% in size
HCV inhibitor: HCV inhibition; Huh7.5.1 HCVcc-Cre infection, luciferase reporter, 44 h; Potency, µM (doses to about 41.8 µM), without a hit: top-dose activity change, negative = inhibition, hits mostly inhibitors; actives 3.4% (n = 340,000); AID 651820; active means well fitted inhibition curve with a large enough effect; inconclusive means small, poorly fitted or top-dose-only effect, or another doubt; inactive means no such curve, though single readings can be large or run the other way; further: potency means the concentration at half of the fitted maximal effect
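Infectious HCV cell culture screen: compound-treated cells (1,000/well, pre-plated 4 h) are infected with HCVcc-Cre at roughly 0.5 moi and grown 44 h. Infection is quantified by luciferase signal after 15 min substrate incubation at room temperature.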
Vaccinia Venus: inhibitors of vaccinia virus (Venus reporter); Vaccinia virus Venus reporter expression, fluorescence; actives 0.46% (n = 330,000); AID 720580; Potency, µM (highest dose often 36.5 µM), for the others: at the top dose activity change, negative = inhibition, most hits filed as inhibitors; calls by dose curve; tested in A549 cells; further: potency means the concentration at half of the fitted maximal effect; nearly all actives have a fitted effect of over 30% in size
VACV mCherry inh: inhibitors of vaccinia virus infection (mCherry reporter signal); Vaccinia virus mCherry reporter infection, fluorescence; AID 720579; Potency, µM (doses to about 36.5 µM), for the others: at the highest dose activity change, negative = inhibition, actives largely listed as inhibitors; actives 0.63% (n = 310,000); calls by dose curve; tested in A549 cells; further: potency means the concentration at half of the fitted maximal effect; nearly all actives have a fitted effect of over 35% in size
HCMV inh: human cytomegalovirus inhibition. HFF cells, HCMV-luciferase reporter, 72 h; active compounds read low. activity change, negative = inhibition, % at 57.5 µM. actives 4.5% (n = 410,000). AID 1259415; in the data active means activity change below about -60%; inconclusive means no clear call, values can overlap the other calls; inactive means above about -39%
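Inhibition of viral replication was scored as loss of reporter luminescence in HFFs infected with HCMV-luciferase (MOI 1 PFU/cell) for 72 h; compounds tested at 2 doses, normalized to buffer and Salinomycin controls.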
Starred values were filed as active, the others as inactive; [ ] = remark or other dose. On the % scale 0 is the no-effect control and ±100 the full control effect.

`O=C(NCC1CCC2(CCN(Cc3cnn(-c4ccc(F)cc4)c3)CC2)O1)c1ccccc1` (centres undefined) gave Vaccinia Venus -13% and VACV mCherry inh inactive.
Screening Cc1ccc(Cl)c(OCC(=O)Nc2ccccc2C(=O)NC2CC2)c1 returned HCV inhibitor -10% and HCMV inh -100*.
For O=C(Nc1ccc2cn[nH]c2c1)c1c(Cl)cccc1Cl the results were MARV entry inh 10%, LASV entry inh 15%, HCV inhibitor -18%, Vaccinia Venus -21%, VACV mCherry inh -23% and HCMV inh -94*.
`CNc1ccc(C=C2C=CC=C2)cc1` gave Vaccinia Venus -5% and VACV mCherry inh 11%.
Cc1cccc(N2CCN(c3c4c(nc5nncn35)CCC4)CC2)c1C was read as MARV entry inh -6%[46.1 µM], LASV entry inh 17%[46.1 µM], Vaccinia Venus -8%, VACV mCherry inh -11% and HCMV inh inconclusive.
CCOC(=O)c1cc(-c2ccc(C)cc2)n(CCC(=O)Nc2ccc(OC)c(OC)c2)c1C was read as MARV entry inh inconclusive, Vaccinia Venus -6%, VACV mCherry inh -17% and HCMV inh -10.
For CCOC(=O)[C@]12CCC=C1N(Cc1ccco1)C(=O)[C@H](CC(=O)NCc1ccc(OC)c(OC)c1)C2 the results were Vaccinia Venus -4%, VACV mCherry inh 37% and HCMV inh 5.
Screening CC(=O)Nc1ccc(S(=O)(=O)NCC(=O)OCC(=O)c2cc(C)n(-c3ccc4c(c3)OCO4)c2C)cc1 returned MARV entry inh inconclusive, LASV entry inh -4%, HCV inhibitor 7%, Vaccinia Venus -4%, VACV mCherry inh -9% and HCMV inh 12.
`CC12C(=O)OC(=O)C1(C)C1CCC2O1` (centres undefined) gave MARV entry inh 3.3µM*, LASV entry inh 2.9µM*, Vaccinia Venus -89%[87.9 µM] and VACV mCherry inh -67%[87.9 µM].
Cc1cc(C(=O)NCc2cc(F)cc3c2OCOC3)nn1C was read as MARV entry inh 15%[46.1 µM], LASV entry inh 0%, HCV inhibitor 9%, Vaccinia Venus -6%[7.34 µM], VACV mCherry inh inactive[7.34 µM] and HCMV inh -38.
Cc1nnc(CN(C)C(=O)c2cc(COc3ccc(F)cc3Cl)on2)o1 was read as MARV entry inh inconclusive, LASV entry inh 1%, HCV inhibitor 17%, Vaccinia Venus -3% and VACV mCherry inh -6%.
Screening S=c1[nH]nc(COc2ccccc2)n1/N=C/C=C/c1ccco1 returned MARV entry inh -16%[46.1 µM], LASV entry inh 0.79µM*, HCV inhibitor 6%, Vaccinia Venus -7%[7.34 µM], VACV mCherry inh -2%[7.34 µM] and HCMV inh 21.
Screening Cc1ccc(-c2nc(CSCC(=O)NCCN3CCN(Cc4ccccc4)CC3)c(C)o2)cc1 returned MARV entry inh inconclusive, LASV entry inh inconclusive, HCV inhibitor 13µM* and HCMV inh -65*.
`CC(Cc1cccs1)NC(=S)Nc1ccc(Cl)cc1` (centres undefined) gave MARV entry inh inconclusive, LASV entry inh -4%, HCV inhibitor inconclusive, Vaccinia Venus -19%, VACV mCherry inh -19% and HCMV inh -92*.
`COc1ccc(CCNC(=O)c2cnn(-c3cccc(C)c3)c2C2CCN(C(=O)OC(C)(C)C)CC2)cc1OC` gave LASV entry inh -15%[46.1 µM], Vaccinia Venus -10%, VACV mCherry inh inactive and HCMV inh 0.
Screening COc1ccc(CCN2C(=O)c3[nH]nc(-c4ccccc4O)c3C2c2ccc(OC)c(OC)c2)cc1 (centres undefined) returned MARV entry inh inconclusive, LASV entry inh inconclusive, Vaccinia Venus inconclusive, VACV mCherry inh -14% and HCMV inh -17.
Screening O=C(NC1c2ccccc2-c2ccccc21)N1CCCCC1 returned MARV entry inh 6%, LASV entry inh 2%, HCV inhibitor 18%, Vaccinia Venus inconclusive, VACV mCherry inh 7.1µM* and HCMV inh -19.
COc1ccc(Br)cc1CNC(=O)c1cnc2sc(N3CCC(C)CC3)nn2c1=O was read as LASV entry inh inconclusive, Vaccinia Venus -29%, VACV mCherry inh -29% and HCMV inh 22.
For COc1ccc(CC(=O)Nc2ccc(OC)nc2)cc1 the results were MARV entry inh 1%[46.1 µM], LASV entry inh 14%[46.1 µM], HCV inhibitor 5%, Vaccinia Venus -10%, VACV mCherry inh -16% and HCMV inh -1.
Screening N#Cc1ccccc1NC(=O)CSc1nnc(N)s1 returned LASV entry inh -4%[46.1 µM], Vaccinia Venus -4%, VACV mCherry inh 0% and HCMV inh 66.
For CCN(CC)c1ccc(C(=O)Nc2cccc(F)c2)cc1 the results were MARV entry inh inconclusive, LASV entry inh inconclusive, HCV inhibitor 10µM*, Vaccinia Venus inconclusive and HCMV inh -24.
Screening COc1ccc(C(=O)C/C(=C\C(=O)c2ccc(C)cc2)c2ccccc2)cc1 returned MARV entry inh inconclusive, LASV entry inh inconclusive, HCV inhibitor 11µM* and HCMV inh -98*.
`CCOc1ccc(N(CC(=O)Nc2ccccc2OCC)S(=O)(=O)c2c(C)noc2C)cc1` gave HCV inhibitor 11µM* and HCMV inh -86*.
`Cc1ccc2c(CNCCc3ccccc3)c(C(=O)O)n(Cc3ccccc3C)c2c1` gave LASV entry inh 28%[46.1 µM], Vaccinia Venus -23%, VACV mCherry inh -25% and HCMV inh 27.
Screening CC[C@H](C)C1OC(=O)[C@@H](C)[C@@H](CC)NC(=O)[C@H](C)N(C)C(=O)C(C)(C)C(=O)C(C)NC(=O)[C@H](Cc2ccc(OC)cc2)N(C)C(=O)[C@H](C(C)C)N(C)C(=O)CNC(=O)[C@H](CC(C)C)N(C)C(=O)CNC1=O (some centres undefined) returned Vaccinia Venus 1µM* and VACV mCherry inh 0.89µM*.
For O=C(C(=O)c1cc(Br)ccc1O)c1cc(Br)ccc1O the results were MARV entry inh inconclusive, LASV entry inh inconclusive, HCV inhibitor inconclusive, Vaccinia Venus inconclusive, VACV mCherry inh inconclusive and HCMV inh -97*.
`COc1cc(SC)ccc1C(=O)N1CCN(c2ccccc2)CC1` gave MARV entry inh -23%[46.1 µM], LASV entry inh 13µM*, HCV inhibitor -21%, Vaccinia Venus -17%, VACV mCherry inh -14% and HCMV inh -2.
`O=C(C1CCCN(S(=O)(=O)c2cccc3nsnc23)C1)N1CCN(c2cccc(Cl)c2)CC1` (centres undefined) gave MARV entry inh inconclusive, LASV entry inh inconclusive, Vaccinia Venus -27%, VACV mCherry inh inconclusive and HCMV inh -86*.
`CCN(CCNC(=O)C1CCN(Cc2nc(-c3ccc(Cl)cc3)oc2C)CC1)c1ccccc1` gave MARV entry inh inconclusive, LASV entry inh inconclusive, HCV inhibitor -43%, Vaccinia Venus inconclusive, VACV mCherry inh 13µM* and HCMV inh 27.
